Reference: the supplement of paper PMC7411054
Where a name gives a salt, the structure may show the parent alone.

Legend:
Assay in all cases: phenotypically active (imaging signature differs from DMSO and reproducible) at any of 0.3-9 uM (binary (1 = active, 0 = inactive)); higher = active
Details in all cases: treatment time: 24 h
A549-ACTB-RAB5A = tested on: A549-ACTB-RAB5A
Outline: (§1)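 Fifteen gene-edited A549, HepG2 and WPMY1 reporter lines (BFP segmentation plus GFP and RFP/FusionRed markers) were treated at 0.3, 1, 3 or 9 µM for 24 h, four wells each, then imaged live. Live-cell features per well were normalised to DMSO control wells. Deviation required ≥3 of 4 wells beyond the 95th percentile of DMSO Euclidean distances, and reproducibility required median replicate Pearson correlation above the 95th percentile of non-replicates. Phenotypic activity needed both criteria.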

A549-CANX-COX4 = tested on: A549-CANX-COX4
Outline: as §1

A549-GM130-SQSTM1 = tested on: A549-GM130-SQSTM1
Outline: as §1

A549-TP53BP1-CLTA = tested on: A549-TP53BP1-CLTA
Outline: as §1

A549-TUBA1B-RELA = tested on: A549-TUBA1B-RELA
Outline: as §1

HepG2-ACTB-RAB5A = tested on: HepG2-ACTB-RAB5A
Outline: as §1

HepG2-CANX-COX4 = tested on: HepG2-CANX-COX4
Outline: as §1

HepG2-GM130-SQSTM1 = tested on: HepG2-GM130-SQSTM1
Outline: as §1

HepG2-TP53BP1-CLTA = tested on: HepG2-TP53BP1-CLTA
Outline: as §1

HepG2-TUBA1B-RELA = tested on: HepG2-TUBA1B-RELA
Outline: as §1

WPMY1-ACTB-RAB5A = tested on: WPMY1-ACTB-RAB5A
Outline: as §1

WPMY1-CANX-COX4 = tested on: WPMY1-CANX-COX4
Outline: as §1

WPMY1-GM130-SQSTM1 = tested on: WPMY1-GM130-SQSTM1
Outline: as §1

WPMY1-TP53BP1-CLTA = tested on: WPMY1-TP53BP1-CLTA
Outline: as §1

WPMY1-TUBA1B-RELA = tested on: WPMY1-TUBA1B-RELA
Outline: as §1

Measured: phenotypically active

CCCC(CCC)C(=O)O [Valproic acid, sodium salt]
inactive: A549-ACTB-RAB5A 0 | A549-CANX-COX4 0 | A549-GM130-SQSTM1 0 | A549-TP53BP1-CLTA 0 | A549-TUBA1B-RELA 0 | HepG2-ACTB-RAB5A 0 | HepG2-CANX-COX4 0 | HepG2-GM130-SQSTM1 0 | HepG2-TP53BP1-CLTA 0 | HepG2-TUBA1B-RELA 0 | WPMY1-ACTB-RAB5A 0 | WPMY1-CANX-COX4 0 | WPMY1-GM130-SQSTM1 0 | WPMY1-TP53BP1-CLTA 0 | WPMY1-TUBA1B-RELA 0

NC(=O)c1cccnc1 [Nicotinamide]
inactive: A549-ACTB-RAB5A 0 | A549-CANX-COX4 0 | A549-GM130-SQSTM1 0 | A549-TP53BP1-CLTA 0 | A549-TUBA1B-RELA 0 | HepG2-ACTB-RAB5A 0 | HepG2-CANX-COX4 0 | HepG2-GM130-SQSTM1 0 | HepG2-TP53BP1-CLTA 0 | HepG2-TUBA1B-RELA 0 | WPMY1-ACTB-RAB5A 0 | WPMY1-CANX-COX4 0 | WPMY1-GM130-SQSTM1 0 | WPMY1-TP53BP1-CLTA 0 | WPMY1-TUBA1B-RELA 0

O=C(NCC1CCCCN1)c1cc(OCC(F)(F)F)ccc1OCC(F)(F)F (stereo not given) [flecainide]
inactive: A549-ACTB-RAB5A 0 | A549-CANX-COX4 0 | A549-GM130-SQSTM1 0 | A549-TP53BP1-CLTA 0 | A549-TUBA1B-RELA 0 | HepG2-ACTB-RAB5A 0 | HepG2-CANX-COX4 0 | HepG2-GM130-SQSTM1 0 | HepG2-TP53BP1-CLTA 0 | HepG2-TUBA1B-RELA 0 | WPMY1-ACTB-RAB5A 0 | WPMY1-CANX-COX4 0 | WPMY1-GM130-SQSTM1 0 | WPMY1-TP53BP1-CLTA 0 | WPMY1-TUBA1B-RELA 0

N=C(N)NN=Cc1c(Cl)cccc1Cl [guanabenz]
inactive: A549-ACTB-RAB5A 0 | A549-CANX-COX4 0 | A549-GM130-SQSTM1 0 | A549-TP53BP1-CLTA 0 | A549-TUBA1B-RELA 0 | HepG2-ACTB-RAB5A 0 | HepG2-CANX-COX4 0 | HepG2-GM130-SQSTM1 0 | HepG2-TP53BP1-CLTA 0 | HepG2-TUBA1B-RELA 0 | WPMY1-ACTB-RAB5A 0 | WPMY1-CANX-COX4 0 | WPMY1-GM130-SQSTM1 0 | WPMY1-TP53BP1-CLTA 0 | WPMY1-TUBA1B-RELA 0

CN1C(=O)CC(C)(c2ccccc2)C1=O (stereo not given) [methsuximide]
inactive: A549-ACTB-RAB5A 0 | A549-CANX-COX4 0 | A549-GM130-SQSTM1 0 | A549-TP53BP1-CLTA 0 | A549-TUBA1B-RELA 0 | HepG2-ACTB-RAB5A 0 | HepG2-CANX-COX4 0 | HepG2-GM130-SQSTM1 0 | HepG2-TP53BP1-CLTA 0 | HepG2-TUBA1B-RELA 0 | WPMY1-ACTB-RAB5A 0 | WPMY1-CANX-COX4 0 | WPMY1-GM130-SQSTM1 0 | WPMY1-TP53BP1-CLTA 0 | WPMY1-TUBA1B-RELA 0

O=C(NCc1ccccn1)Nc1nnc(-c2ccco2)o1
inactive: A549-ACTB-RAB5A 0 | A549-CANX-COX4 0 | A549-GM130-SQSTM1 0 | A549-TP53BP1-CLTA 0 | A549-TUBA1B-RELA 0 | HepG2-ACTB-RAB5A 0 | HepG2-CANX-COX4 0 | HepG2-GM130-SQSTM1 0 | HepG2-TP53BP1-CLTA 0 | HepG2-TUBA1B-RELA 0 | WPMY1-ACTB-RAB5A 0 | WPMY1-CANX-COX4 0 | WPMY1-GM130-SQSTM1 0 | WPMY1-TP53BP1-CLTA 0 | WPMY1-TUBA1B-RELA 0

Cc1cnc(C(=O)NCCc2ccc(S(=O)(=O)NC(=O)NC3CCCCC3)cc2)cn1 [glipizide]
inactive: A549-ACTB-RAB5A 0 | A549-CANX-COX4 0 | A549-GM130-SQSTM1 0 | A549-TP53BP1-CLTA 0 | A549-TUBA1B-RELA 0 | HepG2-ACTB-RAB5A 0 | HepG2-CANX-COX4 0 | HepG2-GM130-SQSTM1 0 | HepG2-TP53BP1-CLTA 0 | HepG2-TUBA1B-RELA 0 | WPMY1-ACTB-RAB5A 0 | WPMY1-CANX-COX4 0 | WPMY1-GM130-SQSTM1 0 | WPMY1-TP53BP1-CLTA 0 | WPMY1-TUBA1B-RELA 0

COCc1nc2c([nH]1)c(=O)n(C)c(=O)n2CC(C)C
inactive: A549-ACTB-RAB5A 0 | A549-CANX-COX4 0 | A549-GM130-SQSTM1 0 | A549-TP53BP1-CLTA 0 | A549-TUBA1B-RELA 0 | HepG2-ACTB-RAB5A 0 | HepG2-CANX-COX4 0 | HepG2-GM130-SQSTM1 0 | HepG2-TP53BP1-CLTA 0 | HepG2-TUBA1B-RELA 0 | WPMY1-ACTB-RAB5A 0 | WPMY1-CANX-COX4 0 | WPMY1-GM130-SQSTM1 0 | WPMY1-TP53BP1-CLTA 0 | WPMY1-TUBA1B-RELA 0

COc1ccc(Cl)cc1C(=O)NCCc1ccc(S(=O)(=O)NC(=O)NC2CCCCC2)cc1 [glyburide]
inactive: A549-ACTB-RAB5A 0 | A549-CANX-COX4 0 | A549-GM130-SQSTM1 0 | A549-TP53BP1-CLTA 0 | A549-TUBA1B-RELA 0 | HepG2-ACTB-RAB5A 0 | HepG2-CANX-COX4 0 | HepG2-GM130-SQSTM1 0 | HepG2-TP53BP1-CLTA 0 | HepG2-TUBA1B-RELA 0 | WPMY1-ACTB-RAB5A 0 | WPMY1-CANX-COX4 0 | WPMY1-GM130-SQSTM1 0 | WPMY1-TP53BP1-CLTA 0 | WPMY1-TUBA1B-RELA 0

C[N+]1(C)CCC(=C(c2ccccc2)c2ccccc2)CC1 [diphemanil]
inactive: A549-ACTB-RAB5A 0 | A549-CANX-COX4 0 | A549-GM130-SQSTM1 0 | A549-TP53BP1-CLTA 0 | A549-TUBA1B-RELA 0 | HepG2-ACTB-RAB5A 0 | HepG2-CANX-COX4 0 | HepG2-GM130-SQSTM1 0 | HepG2-TP53BP1-CLTA 0 | HepG2-TUBA1B-RELA 0 | WPMY1-ACTB-RAB5A 0 | WPMY1-CANX-COX4 0 | WPMY1-GM130-SQSTM1 0 | WPMY1-TP53BP1-CLTA 0 | WPMY1-TUBA1B-RELA 0
